ELG1 DNA repair = qHTS screen for small molecules that inhibit ELG1-dependent DNA repair in human embryonic kidney (HEK293T) cells expressing luciferase-tagged ELG1; HEK293T ELG1-luciferase reporter, luminescence, 16 h; DNA damage induced by 5-fluorouridine; Potency, µM (top dose mostly 46.1 µM), without a hit: top-dose activity change, negative = inhibition, usual class: inhibitors; 330,000 compounds, 2.3% hits; note: potency is the fitted concentration of half-maximal effect; nearly all actives have a fitted effect of over 55% in size
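Reporter activity after DNA damage by 5-fluorouridine is monitored. Compound-treated cells incubate 16 hr at 37 °C, then ONE-Glo is added for 30 min before luminescence reading.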
IL1B secr inh = qHTS for Inhibitors of Inflammasome Signaling: IL-1-beta AlphaLISA Primary Screen; THP-1 LPS/ATP IL-1B secretion, AlphaLISA, 16 h; stronger effect = lower value; activity change, % at 57.5 µM; 360,000 compounds, 4.7% hits; AID 743279, 2014; in the data active = activity change below about -50%; inconclusive = mostly about -30% to -49%
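Secreted IL-1B measured by AlphaLISA bead assay after 16 h compound exposure of THP-1 cells; compounds (final up to 57.5 uM) added 1 h before LPS (250 ng/mL) and ATP (1.25 mM) stimulation; lower signal means less secretion.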
TDP1 cell CPT = qHTS for Inhibitors of human tyrosyl-DNA phosphodiesterase 1 (TDP1): qHTS in cells in presence of CPT | chicken DT40 Tdp1-/-;hTDP1 cells + 20 nM CPT, ATP luminescence, 48 h | Potency, µM (doses to about 46.2 µM), inactives show at the highest dose activity change, negative = growth inhibition, most hits filed as inhibitors | 420,000 compounds, 12% hits | AID 686979, 2013; note: potency is the fitted concentration of half-maximal effect; nearly all actives have a fitted effect of over 55% in size
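Chicken DT40 Tdp1-/- cells stably complemented with human TDP1 were seeded at 400 cells/well in medium containing 20 nM camptothecin, exposed to pin-transferred compounds, and grown at 37 °C for at least 48 hr. Viability was read as ATP luminescence.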
Gal4-VP16 FLuc = VP16 counterscreen qHTS for inhibitors of ROR gamma transcriptional activity; Drosophila S2 Gal4-VP16 UAS-luciferase, luminescence, 20 h; Potency, µM (top dose mostly 53.6 µM), inactives show at the top dose activity, negative = inhibition, usual class: inhibitors; 310,000 compounds, 3.5% hits;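 note: Gal4-VP16 expression switched on by copper sulfate through the metallothionein promoter; potency is the fitted concentration of half-maximal effect; nearly all actives have a fitted effect of over 50% in size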
DT40 TDP1 no CPT = qHTS for Inhibitors of human tyrosyl-DNA phosphodiesterase 1 (TDP1): qHTS in cells in absence of CPT | DT40 Tdp1-/- hTDP1 cells, no CPT, ATP luminescence, 48 h | Potency, µM (highest dose often 46.2 µM), for inactives: top-dose activity change, negative = growth inhibition, hits mostly inhibitors | 420,000 compounds, 15% hits; note: potency is the fitted concentration of half-maximal effect; nearly all actives have a fitted effect of over 55% in size
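Luminescent ATP content (CellTiter-Glo) served as the growth readout. Knockout chicken DT40 cells expressing human TDP1 were exposed to compounds without camptothecin for a minimum 48 hr at 37 °C.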
RORg inh = qHTS for inhibitors of ROR gamma transcriptional activity; AID 2551, 2010; Drosophila S2 Gal4-RORgamma UAS-luciferase reporter, 20 h; 310,000 compounds, 5.4% hits; Potency, µM (series often up to 53.6 µM), inactives show at the highest dose activity change, negative = inhibition, hits mostly inhibitors; Nuclear receptor ROR-gamma (Mus musculus), P51450; note: potency is the fitted concentration of half-maximal effect; nearly all actives have a fitted effect of over 60% in size
Target sequence (P51450 whole entry, looked up, the tested form may be a part): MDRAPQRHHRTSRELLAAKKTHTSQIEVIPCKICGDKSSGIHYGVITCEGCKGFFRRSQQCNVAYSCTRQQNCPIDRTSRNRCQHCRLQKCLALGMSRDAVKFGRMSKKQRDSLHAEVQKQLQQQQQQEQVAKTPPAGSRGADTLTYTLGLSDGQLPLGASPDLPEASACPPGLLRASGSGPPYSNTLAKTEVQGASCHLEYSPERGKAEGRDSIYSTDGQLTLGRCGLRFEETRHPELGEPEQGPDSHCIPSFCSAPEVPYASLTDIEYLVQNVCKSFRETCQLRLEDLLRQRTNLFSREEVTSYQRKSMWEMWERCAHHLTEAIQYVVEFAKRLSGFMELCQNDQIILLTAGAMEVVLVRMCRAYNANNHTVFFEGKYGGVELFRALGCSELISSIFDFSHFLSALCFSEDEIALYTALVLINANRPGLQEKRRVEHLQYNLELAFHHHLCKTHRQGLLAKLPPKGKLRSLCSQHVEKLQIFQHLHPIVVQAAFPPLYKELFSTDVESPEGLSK
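Schneider cells (Drosophila), stable Gal4 DBD–ROR gamma + UAS-luc; 1 hr cmpd preincubation; Cu2+ induction 700 uM final; 20 hr ambient; luminescence.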
Numbers without * were called inactive; i = inactive; ? = inconclusive; · = no result shown; [ ] = another dose, or the depositor's remark. An excerpt weighted towards active compounds, which were near 21% of everything screened. Unless noted, calls come from the whole dose curve; as a rule, active = well fitted curve in the direction sought with a large enough effect; inconclusive = small, poorly fitted or top-dose-only effect, or another doubt; inactive = no such curve, though single readings can be large; an effect the other way counts as inactive or inconclusive. % is set by controls: 0 for no effect and ±100 for the full control effect.

SMILES | ELG1 DNA repair | IL1B secr inh | TDP1 cell CPT | Gal4-VP16 FLuc | DT40 TDP1 no CPT | RORg inh
O=C(CSc1ccc2ccccc2c1)Nc1nc2ccccc2[nH]1 | 13.9% | 26.1 | -29.9% | ? | ? | 11.2µM*
Nc1ccc(N(c2ccccc2)c2ccc(N)cc2)cc1 | -9.7% | 16.7 | 16.4µM* | -12.6% | 13µM* | 30.8%
CCCC(=O)NC(c1ccco1)c1cc([N+](=O)[O-])c2cccnc2c1O (stereo unspecified) | 20.6µM* | 90.3 | -7.0% | 5.01µM* | -22.5% | 5.62µM*
Cn1cccc1C(=O)N1CCC2(CCN(C(=O)Nc3cccc(C#N)c3)CC2)CC1 | · | · | ? | -6.9% | ? | 23.7%
COc1ccccc1NC(=O)CN1CCN(CC(=O)Nc2ccc3c(c2)OCCO3)CC1 | ? | -29.2 | ? | 11.6% | ? | 24.8%
COc1ccc(-c2csc(N(CCCN(C)C)C(=O)c3ccccc3F)n2)cc1 | -7.8% | ? | 9.2µM* | -12.5% | 14.6µM* | -20.0%
CCNC(=O)COC(=O)c1cc(C)n(-c2ccccc2)c1C | 26.3% | 7.4 | -28.4% | -7.1% | -24.1% | -7.4%
CCCCCC/C=C/c1ccc([C@H]2[C@H]3C=CC[C@@H](C)[C@@H]3C(=O)N2Cc2ccccc2)c(F)c1 | 17.2% | 28.1 | ? | -4.5% | 16.4µM* | 9.3%
COc1ccc(CNC(=O)C2(CC3CC(c4ccccc4)=NO3)CCN(C(=O)CCCCCBr)CC2)cc1 (stereo unspecified) | · | -8.9 | 9.2µM* | · | ? | ·
CCc1cc2c(nc1CC)CCN(CC/C(C)=N/O[C@@H]1O[C@H](COC(C)=O)[C@H](OC(C)=O)[C@H](OC(C)=O)[C@H]1OC(C)=O)C2 | · | · | · | -10.7%[10 µM] | · | 19.8%[10 µM]
O=C1Nc2ccc(Br)cc2/C1=C/C1CC=CCC1 (stereo unspecified) | -11.2% | -98.8* | 18.4µM* | ? | ? | ?
CCCn1c(Nc2nc3ccccc3n2C)nc2ccccc21 | ? | -99.3* | -8.7% | -11.3% | ? | -38.1%
COc1ccc2[nH]c(C)c(CCNC(=S)Nc3ccccc3C)c2c1 | 0.7% | -10.1 | 18.4µM* | ? | ? | ?
CCCCOc1cccc(NC(=O)CSc2nnc(C)s2)c1 | · | · | -13.6% | · | -17.7% | ·
CC(C)n1c(SCC(=O)N2c3ccccc3Sc3ccccc32)nc2c1c(=O)n(C)c(=O)n2C | -18.9% | -28.4 | 20.6µM* | 12.3% | 16.4µM* | -1.8%
Cc1c(CN(C)C(=O)c2cc(-c3ccccc3)nc3ccc(Br)cc23)cnn1C | · | · | 20.6µM* | · | 10.3µM* | ·
CCCN(C/C=C/I)C1CCc2cccc(O)c2C1 (stereo unspecified) | · | · | ? | · | 14.6µM* | ·
COc1cccc(C2=CC(c3cccc(OC)c3OC(F)F)n3nnnc3N2)c1 (stereo unspecified) | ? | 1.9 | ? | 0.7% | ? | 23.6%

Screens (PubChem BioAssay)
